The values that follow come from PubChem BioAssay.

Each structure is given as a SMILES string. The source made the active and inactive calls.

Assay [1] is described as follows: optical density shifts of acrAB sulA E. coli – strain DRC41, OD650, 48 h, E. coli filamentation inducer project, primary screen (AID 1152).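 Also: E. coli MC1000 strain DRC41 lacking acrAB efflux pump and sulA.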 The following applies: higher = more signal, called active from +8 up or from −8 down.
A short description of assay [2]: probe aLefty1 binding on compound microarray – biochemical, small-molecule microarray, 635/667 nm fluorescence, primary screen (AID 1153).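 Also: score merges spot fluorescence with signal-to-noise ratio from the scanned slide images.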 The following applies: higher = more signal.
Assay [3] can be described thus: plasmodial surface anion channel blockers, osmotic lysis – cell-based, P. falciparum Indochina, OD700, 1 h, primary screen (AID 1154). The conditions noted are these: P. falciparum Indochina infected RBC osmotic lysis, higher = more signal, called active from +8 up or from −8 down.
A short description of assay [4]: plasmodial surface anion channel blockers, osmotic lysis – cell-based, P. falciparum Indochina, OD700, 2 h, primary screen (AID 1155).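 Also: lysis reports solute entry through the parasite surface anion channel PSAC.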 The conditions noted are these: P. falciparum Indochina infected erythrocytes, higher = more signal, called active from +8 up or from −8 down.
Assay [5] is described as follows: changes in parasitized red cell lysis, either direction – P. falciparum Indochina, OD700, 3 h, PSAC antagonist project, primary screen (AID 1156). The following applies: P. falciparum-infected erythrocytes, osmotic lysis, higher = more signal, called active from +8 up or from −8 down.
A short description of assay [6]: plasmodial surface anion channel blockers, osmotic lysis – cell-based, P. falciparum Indochina, OD700, 18 h, primary screen (AID 1157). The conditions noted are these: P. falciparum Indochina infected erythrocytes, osmotic lysis OD700, 18 h; higher = more signal, called active from +8 up or from −8 down.
A short description of assay [7]: S6 kinase pathway phospho-S6 level changes – cell-based, A549, cytoblot, luminescence, serum-stimulated, primary screen (AID 1158).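 Also: serum-stimulated A549 lung adenocarcinoma cells; signal is phosphorylated S6 detected by cytoblot immunostaining with HRP secondary.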 The following applies: 5 h, higher = more signal.
Assay [8] deals with NADPH oxidase 2 (Homo sapiens) (UniProt P04839). Description: compounds shifting NOX2 Amplex Red fluorescence – cell-based, HEK293-NOX2, PMA-stimulated, NOX inhibitor project, primary screen (AID 1159). Also: test concentration not given here. The following applies: 45 min, higher = more signal, called active from +8 up or from −8 down.
Chain of NADPH oxidase 2 (Homo sapiens) (P04839 whole entry, looked up): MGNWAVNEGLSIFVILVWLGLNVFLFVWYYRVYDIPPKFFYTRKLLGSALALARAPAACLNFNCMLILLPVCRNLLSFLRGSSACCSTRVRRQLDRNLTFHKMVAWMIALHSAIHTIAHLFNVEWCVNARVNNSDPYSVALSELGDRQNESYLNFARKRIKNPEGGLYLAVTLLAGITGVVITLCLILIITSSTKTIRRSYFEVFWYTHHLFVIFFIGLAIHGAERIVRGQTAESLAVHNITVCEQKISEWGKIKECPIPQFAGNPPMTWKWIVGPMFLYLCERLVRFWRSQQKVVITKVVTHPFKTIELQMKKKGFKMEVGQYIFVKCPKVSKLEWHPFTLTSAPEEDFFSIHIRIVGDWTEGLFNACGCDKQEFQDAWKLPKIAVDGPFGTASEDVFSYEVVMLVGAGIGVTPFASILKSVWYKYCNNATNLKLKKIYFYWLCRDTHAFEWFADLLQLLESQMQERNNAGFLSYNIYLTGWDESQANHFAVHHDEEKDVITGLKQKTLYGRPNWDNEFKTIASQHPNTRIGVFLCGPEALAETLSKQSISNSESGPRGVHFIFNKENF
The target in assay [9] is NADPH oxidase 4 (Homo sapiens) (UniProt Q9NPH5). Description: compounds shifting NOX4 Amplex Red fluorescence – cell-based, HEK293-NOX4, tetracycline-induced, NOX inhibitor project, primary screen (AID 1160). The following applies: HEK293-NOX4, Amplex Red H2O2 fluorescence, 45 min; higher = more signal, called active from +8 up or from −8 down.
Chain of NADPH oxidase 4 (Homo sapiens) (Q9NPH5 whole entry, looked up): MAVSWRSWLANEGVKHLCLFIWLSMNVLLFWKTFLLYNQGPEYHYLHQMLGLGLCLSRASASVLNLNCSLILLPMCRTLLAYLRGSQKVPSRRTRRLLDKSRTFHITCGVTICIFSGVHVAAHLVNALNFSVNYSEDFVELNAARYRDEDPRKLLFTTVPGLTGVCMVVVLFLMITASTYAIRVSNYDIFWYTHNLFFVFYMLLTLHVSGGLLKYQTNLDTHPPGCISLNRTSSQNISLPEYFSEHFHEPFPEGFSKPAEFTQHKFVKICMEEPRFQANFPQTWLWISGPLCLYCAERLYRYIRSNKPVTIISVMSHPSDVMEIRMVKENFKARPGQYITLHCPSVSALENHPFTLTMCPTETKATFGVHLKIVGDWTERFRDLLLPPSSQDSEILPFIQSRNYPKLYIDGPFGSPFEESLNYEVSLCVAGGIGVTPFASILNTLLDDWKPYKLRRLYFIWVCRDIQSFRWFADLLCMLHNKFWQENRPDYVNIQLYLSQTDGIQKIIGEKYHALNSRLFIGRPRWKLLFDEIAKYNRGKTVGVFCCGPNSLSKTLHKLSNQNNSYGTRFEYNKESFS
The target of assay [10] is NADPH oxidase 5 (Homo sapiens) (UniProt Q96PH1). Description: compounds shifting NOX5 Amplex Red fluorescence – cell-based, HEK293-NOX5, NOX inhibitor project, primary screen (AID 1161). The following applies: HEK293-NOX5, ionomycin, 45 min, higher = more signal.
Chain of NADPH oxidase 5 (Homo sapiens) (Q96PH1 whole entry, looked up): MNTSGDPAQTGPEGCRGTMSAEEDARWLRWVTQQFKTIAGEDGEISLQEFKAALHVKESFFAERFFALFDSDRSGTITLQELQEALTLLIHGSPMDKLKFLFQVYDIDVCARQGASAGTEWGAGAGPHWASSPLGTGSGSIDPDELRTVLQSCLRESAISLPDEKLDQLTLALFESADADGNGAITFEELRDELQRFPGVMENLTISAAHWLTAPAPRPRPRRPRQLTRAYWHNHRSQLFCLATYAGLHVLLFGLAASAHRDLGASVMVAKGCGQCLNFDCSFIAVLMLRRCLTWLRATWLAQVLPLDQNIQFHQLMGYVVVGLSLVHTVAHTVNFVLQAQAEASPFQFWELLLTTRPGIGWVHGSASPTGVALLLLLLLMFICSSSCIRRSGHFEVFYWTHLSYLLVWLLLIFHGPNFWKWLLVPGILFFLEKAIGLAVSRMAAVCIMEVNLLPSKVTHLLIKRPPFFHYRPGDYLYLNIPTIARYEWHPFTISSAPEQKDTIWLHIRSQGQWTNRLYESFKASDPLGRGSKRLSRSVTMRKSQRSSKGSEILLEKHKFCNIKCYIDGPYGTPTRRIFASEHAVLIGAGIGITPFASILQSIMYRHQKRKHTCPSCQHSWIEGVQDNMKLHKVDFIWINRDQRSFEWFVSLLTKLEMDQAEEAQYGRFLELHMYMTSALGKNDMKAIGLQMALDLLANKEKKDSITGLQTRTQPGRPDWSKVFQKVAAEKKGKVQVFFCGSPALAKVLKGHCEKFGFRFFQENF
Assay [11] in a line: compound effects on lung adenocarcinoma cell viability – A549, calcein-AM fluorescence, 48 h, basal, profiling panel (AID 1162). Also: test concentration not given here. The conditions noted are these: higher = more signal.
The nature of assay [12]: compound effects on differentiated 3T3-L1 adipocyte viability – cell-based, 3T3-L1 adipocytes, calcein-AM fluorescence, 48 h, basal, profiling panel (AID 1163). Also: test concentration not given here. The following applies: 3T3-L1 adipocytes viability, higher = more signal.
Assay [13] in a line: compound effects on hepatocellular carcinoma cell viability – HepG2, calcein-AM fluorescence, 48 h, basal, profiling panel (AID 1164). Also: test concentration not given here. The conditions noted are these: higher = more signal.
Assay [14] can be described thus: compound effects on multiple myeloma cell viability – MM1S, calcein-AM fluorescence, 48 h, basal, profiling panel (AID 1165). Also: test concentration not given here. The conditions noted are these: higher = more signal.
A short description of assay [15]: calcein-AM signal in unstimulated myeloma cells – cell-based, calcein-AM fluorescence, 48 h, PK04 Diversity Set, profiling panel (AID 1166).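 Also: cells grown under basal conditions without added stimulus; test concentration not given here.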 The following applies: RPMI8226 myeloma viability, higher = more signal.
Assay [16] is described as follows: JC-1 mitochondrial signal, unstimulated HepG2 cells – cell-based, JC-1 fluorescence, 24 h, 100 nL compound, profiling panel (AID 1167). Also: test concentration not given here. The conditions noted are these: HepG2 mitochondrial potential, higher = more signal.
The nature of assay [17]: JC-1 mitochondrial signal, unstimulated adipocytes – cell-based, JC-1 fluorescence, 3T3-L1 adipocytes, 24 h, 100 nL compound, profiling panel (AID 1168). Also: test concentration not given here. The conditions noted are these: JC-1 mitochondrial fluorescence, higher = more signal, called active from +8 up or from −8 down.
The nature of assay [18]: JC-1 mitochondrial signal, unstimulated myeloma cells – cell-based, JC-1 fluorescence, RPMI8226, 24 h, 100 nL compound, profiling panel (AID 1169). Also: test concentration not given here. The following applies: JC-1 mitochondrial potential fluorescence, higher = more signal.
Assay [19] is described as follows: JC-1 mitochondrial signal, unstimulated MM1S myeloma – cell-based, JC-1 fluorescence, 24 h, 100 nL compound, profiling panel (AID 1170). Also: test concentration not given here. The following applies: MM1S mitochondrial potential, higher = more signal.
The nature of assay [20]: resazurin metabolic signal in A549 cells – cell-based, resazurin fluorescence, 24 h, PK04 Diversity Set, profiling panel (AID 1171). Also: test concentration not given here. The following applies: A549 viability, higher = more signal, called active from +8 up or from −8 down. (In general: Resazurin is reduced to fluorescent resorufin, in cell work by metabolically active cells.)

With `CC(CCN1CCCCc2nc(C)c(C)cc21)=NOC[C@@H](C)[C@H](OCc1ccccc1)C(C)C`, the z-score in assay [1] was -0.605 (inactive); in [3] it was -0.0226 (inactive); in assay [4] it was -1.71 (inactive); in [5] it was 0.167 (inactive); in assay [6], -1.99 (inactive); in [7], 1.08. The z-score in assay [8] is -1.86 (inactive); in [9], -0.629 (inactive); in [10], -3.18; in assay [11], 0.139; in [12] it was 0.588; in assay [13], 1.39. In addition, the z-score in [14] was -1.5; in [15] it was 0.327; in assay [16] it was -0.728; in assay [17], 0.155 (inactive); in assay [18] it was 0.0506; in [19], -1.06. Further, the z-score in assay [20] was -0.472 (inactive). For the same compound, the composite z-score in [2] is -0.502.
Take `COCCNC(=O)OCC1CCCC2(CC(OC(=O)NCc3ccc4c(c3)OCO4)CC(CCC(=O)N[C@@H](C)C(=O)OC)O2)O1` (stereo not given in full): the z-score in [1] was -0.982 (inactive); in assay [3], -1.19 (inactive); in assay [4] it was 0.276 (inactive); in assay [5] it was 0.0971 (inactive); in assay [6] it was 0.296 (inactive); in assay [7], -0.472. Also, the z-score in [8] was 1.1 (inactive); in [9], 1.29 (inactive); in assay [10], 0.89; in assay [11] it was 0.122; in assay [12], -0.0741; in [13], -1.29. The z-score in assay [14] is 0.463; in assay [15], -2.51; in assay [16] it was -0.802; in assay [17], -0.628 (inactive); in assay [18], 0.934; in assay [19] it was -0.318. The z-score in [20] was 1.66 (inactive). Moreover, the composite z-score in [2] was determined as 0.0341.
As for `O=C1C[C@@H](O)[C@@H](O)[C@@H]2[C@@H]3C(=O)N(C[C@@H]4CCCO4)C(=O)[C@@H]3CC[C@@H]12`, the z-score was 0.668 (inactive) in assay [1]; 0.786 (inactive) in assay [3]; -0.191 (inactive) in assay [4]; 1 (inactive) in assay [5]; -0.0672 (inactive) in [6]; 0.381 in [7]. Moreover, the z-score was -1.38 (inactive) in assay [8]; 0.529 (inactive) in assay [9]; 0.624 in assay [10]; 0.708 in [11]; -0.378 in [12]; 1.12 in assay [13]. Moreover, the z-score was 0.107 in assay [14]; -1.06 in [15]; 1.29 in assay [16]; -0.248 (inactive) in [17]; -0.407 in assay [18]; 0.345 in assay [19]. Further, the z-score in assay [20] is -0.582 (inactive). Also, in [2], the composite z-score is -0.284.
With `COC(=O)CC=C[C@@H](C)[C@@H](C=NO[C@@H]1O[C@H](COC(C)=O)[C@@H](OC(C)=O)[C@H](OC(C)=O)[C@H]1OC(C)=O)OC`, the z-score in assay [1] is -0.477 (inactive); in assay [3], 0.683 (inactive); in assay [4], 0.547 (inactive); in assay [5] it was -0.193 (inactive); in assay [6], 0.416 (inactive); in assay [7] it was -0.474. In addition, the z-score in assay [8] is 1.26 (inactive); in [9] it was 0.729 (inactive); in [10], 0.688; in assay [11], -0.999; in assay [12] it was -0.351; in [13] it was 0.2. Also, the z-score is -0.171 in [14]; 0.418 in [15]; -0.699 in assay [16]; -1.19 (inactive) in assay [17]; 0.128 in assay [18]; -0.0985 in assay [19]. In addition, the z-score in [20] is 1 (inactive). The composite z-score in assay [2] worked out at 0.142.
In the case of `C=CC[C@@H]1C=C[C@H](ON=C2[C@H]3CCn4c(=O)n(-c5ccccc5)c(=O)n4[C@H]3[C@H](O)[C@@H]3O[C@H]23)[C@@H](CO)O1`, the z-score was -0.263 (inactive) in [1]; 1.56 (inactive) in assay [3]; 1.07 (inactive) in [4]; 0.204 (inactive) in [5]; 0.588 (inactive) in [6]; -1.02 in [7]. Also, the z-score was -0.276 (inactive) in [8]; 0.964 (inactive) in assay [9]; 0.394 in assay [10]; -0.547 in assay [11]; -0.203 in [12]; -0.683 in [13]. For the same compound, the z-score in [14] was -1.21; in [15] it was -0.997; in assay [16], -0.568; in assay [17] it was -1.65 (inactive); in [18], -0.172; in assay [19], 0.0203. Also, the z-score in assay [20] is -0.674 (inactive). For the same compound, in assay [2], the composite z-score was -0.28.
